The full data set covers some 8,800 targets. This sample favours those with a hit. About 0.5% of all pairs of compound and target were hits.

log2 fold change data for 13 targets are collected here from the supplement of paper PMC10849652.

What all share (experiment): log2 fold change, soluble protein after heating vs DMSO (PISA); higher = thermal stabilisation; K562 lysate, 10 uM; active = over 0.2 and 3.5 SD of the protein, either way, in both replicates (recomputed)
Compound in one test: CCCS(=O)(=O)Nc1ccc(F)c(C(=O)c2c[nH]c3ncc(-c4ccc(Cl)cc4)cc23)c1F [vemurafenib]
In short, it runs like this: (§1)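 K562 pellets were dounce-homogenised in PBS pH 7.4 with 1 mM MgCl2, and the crude extract at 1 mg/mL protein was treated with 10 μM compound for 30 min. Aliquots were heated for 3 min across 48°C-58°C, pooled, and brought to 0.5% NP-40 at 4°C; soluble protein was the supernatant after 21,000xg for 90 min. Soluble protein was quantified by TMTpro 16plex LC-MS/MS with channel sums equalised, and reported as log2 fold change in thermal stability against DMSO controls, with values from duplicates.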

Compound in test [1]: CCn1cc(-c2ccnc3[nH]c(-c4cccc(CN(C)C)c4)cc23)c(-c2ccc(NC(=O)N(C)C)cc2)n1
In short, it runs like this: as §1

Compound in test [2]: CN1CCC(CNc2ccc3ncc(-c4cccc(OC(F)(F)F)c4)n3n2)CC1
In short, it runs like this:
as §1

Compound in another test: CN1CC[C@H](c2c(O)cc(O)c3c(=O)cc(-c4ccccc4Cl)oc23)[C@H](O)C1 [alvocidib]
Put shortly: as §1

Compound in a further test: CNC(=O)c1ccc(Nc2ncc(C(F)(F)F)c(NCc3nccnc3N(C)S(C)(=O)=O)n2)cc1 [defactinib]
Put shortly:
as §1

Compound in a further test: CCN(CCCOc1ccc2c(Nc3cc(CC(=O)Nc4cccc(F)c4)[nH]n3)ncnc2c1)CCOP(=O)(O)O [barasertib]
Put shortly: as §1

Compound in test [3]: CCn1c(C(=O)N(C2CC2)C2CC2)cc2c3c(ncn3C)c(Nc3cc(C)n(C)n3)nc21
In short, it runs like this:
as §1

Compound in another test: CN1CCN(CCOc2cc(OC3CCOCC3)c3c(Nc4c(Cl)ccc5c4OCO5)ncnc3c2)CC1 [saracatinib]
In short, it runs like this:
as §1

Compound in a further test: CN1CCN(c2nc(C3=C(c4c[nH]c5ccccc45)C(=O)NC3=O)c3ccccc3n2)CC1 [sotrastaurin]
Put shortly: as §1

Compound in another test: CN1CCc2c(c3ccccc3n2Cc2ccc(C(=O)NO)cc2)C1 [Tubastatin A]
In short, it runs like this:
as §1

Compound in test [4]: CNC(=O)C1=CC=CC=C1NC2=NC(=NC=C2Cl)NC3=C(C=C(C=C3)N4CCOCC4)OC
Put shortly: as §1

Compound in test [5]: CNc1nc(-c2ccc3c(N)n[nH]c3c2)cc(N2C[C@@H](C(=O)NC3CCCCC3)CC[C@H]2C)n1
Put shortly: as §1

Compound in a further test: COc1cc(Nc2ncc3c(n2)-c2ccc(Cl)cc2C(c2c(F)cccc2OC)=NC3)ccc1C(=O)O [alisertib]
In short, it runs like this: as §1

Compound in the next test: COc1cc2ncnc(Nc3ccc(F)c(Cl)c3)c2cc1OCCCN1CCOCC1 [gefitinib]
Put shortly: as §1

Compound in test [6]: CC[C@@H]1C(=O)N(C)c2cnc(Nc3ccc(C(=O)NC4CCN(C)CC4)cc3OC)nc2N1C1CCCC1
Put shortly: as §1

Compound in the next test: COC(=O)N[C@@H](C)CNc1nccc(-c2cn(C(C)C)nc2-c2cc(Cl)cc(NS(C)(=O)=O)c2F)n1 [encorafenib]
In short, it runs like this: as §1

Compound in test [7]: COC(=O)[C@H](CCSC)NC(=O)C1=C(C=C(C=C1)NC[C@H](CS)N)C2=CC=CC=C2
Put shortly: as §1

Compound in test [8]: CCCS(=O)(=O)Nc1ccc(F)c(C(=O)c2c[nH]c3ncc(Cl)cc23)c1F
In short, it runs like this:
as §1

Compound in another test: CC[C@@H]1C(=O)N(C)c2cnc(Nc3ccc(C(=O)N[C@H]4CC[C@H](N5CCN(CC6CC6)CC5)CC4)cc3OC)nc2N1C(C)C [volasertib]
In short, it runs like this: as §1

Compound in test [9]: COc1cc2nc(-c3cc(F)ccc3O)nc(N[C@@H]3CNC[C@H]3C(C)(C)O)c2cc1OC
In short, it runs like this:
as §1

UniProt Q9UGU0, sequence (Q9UGU0 whole entry, looked up): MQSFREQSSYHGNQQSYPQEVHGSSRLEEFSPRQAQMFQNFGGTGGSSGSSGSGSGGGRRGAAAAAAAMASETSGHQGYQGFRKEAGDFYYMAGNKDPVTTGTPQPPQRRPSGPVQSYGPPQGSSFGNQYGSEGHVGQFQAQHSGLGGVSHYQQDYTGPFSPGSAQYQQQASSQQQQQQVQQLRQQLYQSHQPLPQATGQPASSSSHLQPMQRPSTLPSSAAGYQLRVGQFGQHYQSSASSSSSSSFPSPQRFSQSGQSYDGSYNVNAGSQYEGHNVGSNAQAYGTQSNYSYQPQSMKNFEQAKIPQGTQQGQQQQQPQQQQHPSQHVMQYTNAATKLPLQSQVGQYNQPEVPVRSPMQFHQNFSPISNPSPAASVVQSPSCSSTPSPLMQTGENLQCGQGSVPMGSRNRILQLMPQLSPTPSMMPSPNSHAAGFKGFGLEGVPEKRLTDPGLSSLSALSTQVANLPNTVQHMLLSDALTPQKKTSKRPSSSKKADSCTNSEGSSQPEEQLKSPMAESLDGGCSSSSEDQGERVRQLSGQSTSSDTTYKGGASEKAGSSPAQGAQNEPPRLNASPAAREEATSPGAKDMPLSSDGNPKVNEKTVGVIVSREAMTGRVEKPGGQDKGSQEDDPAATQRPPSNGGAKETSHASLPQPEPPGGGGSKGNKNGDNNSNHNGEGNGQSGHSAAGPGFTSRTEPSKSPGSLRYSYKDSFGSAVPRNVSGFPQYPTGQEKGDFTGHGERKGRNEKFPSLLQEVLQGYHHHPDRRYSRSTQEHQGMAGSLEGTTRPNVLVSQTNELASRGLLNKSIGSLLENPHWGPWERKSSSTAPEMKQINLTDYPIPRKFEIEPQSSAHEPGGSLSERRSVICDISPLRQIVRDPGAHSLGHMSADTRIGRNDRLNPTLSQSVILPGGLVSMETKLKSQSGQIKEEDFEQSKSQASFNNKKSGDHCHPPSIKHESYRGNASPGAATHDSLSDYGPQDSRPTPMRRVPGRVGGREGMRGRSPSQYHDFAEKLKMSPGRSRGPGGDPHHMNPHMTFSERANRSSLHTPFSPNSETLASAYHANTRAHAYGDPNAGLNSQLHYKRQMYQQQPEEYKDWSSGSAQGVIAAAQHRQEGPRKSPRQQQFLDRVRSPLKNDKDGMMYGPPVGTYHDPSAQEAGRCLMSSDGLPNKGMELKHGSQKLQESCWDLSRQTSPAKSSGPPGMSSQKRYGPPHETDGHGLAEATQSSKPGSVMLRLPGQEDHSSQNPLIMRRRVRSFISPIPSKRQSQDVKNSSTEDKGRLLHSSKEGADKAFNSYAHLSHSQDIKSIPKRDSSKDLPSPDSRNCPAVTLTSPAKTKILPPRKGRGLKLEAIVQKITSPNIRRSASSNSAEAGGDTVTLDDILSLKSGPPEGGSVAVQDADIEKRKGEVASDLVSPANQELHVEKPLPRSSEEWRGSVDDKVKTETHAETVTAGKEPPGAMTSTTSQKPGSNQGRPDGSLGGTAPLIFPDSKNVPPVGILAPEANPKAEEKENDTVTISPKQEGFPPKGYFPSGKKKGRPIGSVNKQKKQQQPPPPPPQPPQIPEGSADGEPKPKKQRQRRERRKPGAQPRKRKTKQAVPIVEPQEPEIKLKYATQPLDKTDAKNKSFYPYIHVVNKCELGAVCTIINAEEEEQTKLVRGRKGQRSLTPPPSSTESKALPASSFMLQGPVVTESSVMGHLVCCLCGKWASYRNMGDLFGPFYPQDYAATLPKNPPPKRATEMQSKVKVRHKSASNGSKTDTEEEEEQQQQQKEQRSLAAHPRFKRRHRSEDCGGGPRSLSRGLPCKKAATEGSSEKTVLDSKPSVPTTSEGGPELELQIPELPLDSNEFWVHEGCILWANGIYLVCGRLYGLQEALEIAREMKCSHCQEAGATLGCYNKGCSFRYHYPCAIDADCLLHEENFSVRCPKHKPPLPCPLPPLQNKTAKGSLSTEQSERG
UniProt Q14157, sequence (Q14157 whole entry, looked up): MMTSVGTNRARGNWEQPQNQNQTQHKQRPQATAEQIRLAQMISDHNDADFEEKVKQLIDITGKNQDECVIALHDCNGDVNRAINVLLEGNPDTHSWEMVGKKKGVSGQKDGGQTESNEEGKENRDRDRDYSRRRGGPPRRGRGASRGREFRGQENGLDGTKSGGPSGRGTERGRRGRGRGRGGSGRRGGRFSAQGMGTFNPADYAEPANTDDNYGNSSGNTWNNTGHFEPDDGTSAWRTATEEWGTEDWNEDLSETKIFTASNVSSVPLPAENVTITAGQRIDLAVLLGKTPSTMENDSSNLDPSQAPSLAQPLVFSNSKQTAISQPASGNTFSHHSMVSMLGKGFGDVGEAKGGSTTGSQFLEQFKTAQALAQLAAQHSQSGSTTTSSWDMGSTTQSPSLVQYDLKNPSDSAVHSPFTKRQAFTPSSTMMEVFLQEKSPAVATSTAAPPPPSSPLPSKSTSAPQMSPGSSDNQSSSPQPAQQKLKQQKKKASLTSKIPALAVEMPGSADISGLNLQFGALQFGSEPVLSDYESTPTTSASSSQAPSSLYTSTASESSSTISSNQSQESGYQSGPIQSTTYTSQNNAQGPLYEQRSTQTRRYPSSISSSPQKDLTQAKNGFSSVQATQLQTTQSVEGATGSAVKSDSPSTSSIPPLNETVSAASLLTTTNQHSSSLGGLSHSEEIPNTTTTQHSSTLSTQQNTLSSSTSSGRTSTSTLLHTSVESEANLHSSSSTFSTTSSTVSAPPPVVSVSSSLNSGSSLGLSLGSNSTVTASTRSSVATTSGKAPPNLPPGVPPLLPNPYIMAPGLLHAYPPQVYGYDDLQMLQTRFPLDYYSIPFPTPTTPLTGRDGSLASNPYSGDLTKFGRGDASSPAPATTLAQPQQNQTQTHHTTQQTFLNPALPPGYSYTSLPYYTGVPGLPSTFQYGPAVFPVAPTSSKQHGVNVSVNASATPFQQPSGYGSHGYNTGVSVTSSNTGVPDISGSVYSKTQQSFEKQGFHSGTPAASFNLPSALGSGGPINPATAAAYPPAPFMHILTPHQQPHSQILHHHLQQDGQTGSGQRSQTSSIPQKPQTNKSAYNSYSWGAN
UniProt Q6Q0C0, sequence (Q6Q0C0 whole entry, looked up): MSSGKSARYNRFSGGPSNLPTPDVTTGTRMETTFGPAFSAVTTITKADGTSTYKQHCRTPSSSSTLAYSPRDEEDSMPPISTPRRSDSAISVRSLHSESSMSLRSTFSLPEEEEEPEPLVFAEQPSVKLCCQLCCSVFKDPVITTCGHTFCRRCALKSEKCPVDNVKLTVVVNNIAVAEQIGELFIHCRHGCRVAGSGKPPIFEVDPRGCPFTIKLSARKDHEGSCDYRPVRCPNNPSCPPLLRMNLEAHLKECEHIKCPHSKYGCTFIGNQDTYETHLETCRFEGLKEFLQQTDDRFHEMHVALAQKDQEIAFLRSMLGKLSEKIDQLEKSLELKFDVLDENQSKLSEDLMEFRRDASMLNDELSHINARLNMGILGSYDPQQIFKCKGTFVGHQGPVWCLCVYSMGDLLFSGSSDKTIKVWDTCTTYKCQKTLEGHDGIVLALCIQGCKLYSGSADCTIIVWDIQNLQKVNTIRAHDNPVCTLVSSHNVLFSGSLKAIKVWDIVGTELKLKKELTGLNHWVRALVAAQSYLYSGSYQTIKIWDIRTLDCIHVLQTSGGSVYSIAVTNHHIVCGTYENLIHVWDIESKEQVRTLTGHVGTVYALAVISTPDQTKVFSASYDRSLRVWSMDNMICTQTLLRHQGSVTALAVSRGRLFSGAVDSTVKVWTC
UniProt Q8TD43, sequence (Q8TD43 whole entry, looked up): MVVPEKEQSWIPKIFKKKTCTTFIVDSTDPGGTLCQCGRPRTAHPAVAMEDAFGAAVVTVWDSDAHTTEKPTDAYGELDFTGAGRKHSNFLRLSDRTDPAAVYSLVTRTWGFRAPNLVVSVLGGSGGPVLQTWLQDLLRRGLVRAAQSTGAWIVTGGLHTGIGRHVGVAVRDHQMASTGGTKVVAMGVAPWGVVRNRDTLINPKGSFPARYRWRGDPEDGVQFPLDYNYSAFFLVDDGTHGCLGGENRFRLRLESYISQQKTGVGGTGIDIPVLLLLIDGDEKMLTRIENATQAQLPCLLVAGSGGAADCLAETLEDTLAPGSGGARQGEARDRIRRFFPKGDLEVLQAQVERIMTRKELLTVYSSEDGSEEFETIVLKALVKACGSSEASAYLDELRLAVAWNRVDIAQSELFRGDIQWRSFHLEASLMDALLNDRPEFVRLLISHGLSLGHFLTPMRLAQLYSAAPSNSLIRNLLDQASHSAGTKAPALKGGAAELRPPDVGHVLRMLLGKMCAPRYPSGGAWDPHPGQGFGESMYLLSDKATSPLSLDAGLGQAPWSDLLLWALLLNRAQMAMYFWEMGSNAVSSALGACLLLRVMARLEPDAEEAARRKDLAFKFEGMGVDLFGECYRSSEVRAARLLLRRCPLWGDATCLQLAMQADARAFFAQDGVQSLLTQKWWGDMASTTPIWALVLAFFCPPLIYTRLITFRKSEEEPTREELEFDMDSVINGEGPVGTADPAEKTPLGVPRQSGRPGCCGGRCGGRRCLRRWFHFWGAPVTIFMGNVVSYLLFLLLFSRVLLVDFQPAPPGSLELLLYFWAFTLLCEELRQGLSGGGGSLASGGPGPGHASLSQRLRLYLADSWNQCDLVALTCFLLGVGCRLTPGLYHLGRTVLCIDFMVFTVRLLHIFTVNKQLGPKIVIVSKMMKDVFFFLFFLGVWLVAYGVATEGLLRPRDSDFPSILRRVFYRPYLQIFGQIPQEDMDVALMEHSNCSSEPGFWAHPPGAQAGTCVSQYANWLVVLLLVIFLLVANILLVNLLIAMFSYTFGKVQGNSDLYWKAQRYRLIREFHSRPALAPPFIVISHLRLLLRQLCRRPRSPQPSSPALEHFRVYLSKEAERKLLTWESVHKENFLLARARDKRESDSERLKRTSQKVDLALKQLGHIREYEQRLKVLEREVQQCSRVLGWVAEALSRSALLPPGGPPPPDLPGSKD

For TCF3 (UniProt X6REB3), the log2 fold change was 0.075 (inactive) in the test with vemurafenib; 0 (inactive) in test [1]; 0.128 (inactive) in test [2]; -0.168 (inactive) with alvocidib; -0.149 (inactive) with defactinib.
For the target TJP1 (UniProt G3V1L9), the log2 fold change with vemurafenib is 0.076 (inactive); in the test with barasertib, -0.034 (inactive); in test [3], -0.021 (inactive); in test [1], 0.04 (inactive); in test [2] it was -0.004 (inactive); with saracatinib it was 0.096 (inactive). The log2 fold change in the test with sotrastaurin is -0.046 (inactive); in the test with alvocidib it was -0.09 (inactive); in the test with Tubastatin A, -0.042 (inactive); in [4] it was 0.124 (inactive); with defactinib it was 0.241 (inactive); in test [5], 0.119 (inactive). The log2 fold change is -0.079 (inactive) in the test with alisertib and -0.215 (inactive) with gefitinib.
Turning to TGFBR1 isoform 2 (UniProt P36897), the log2 fold change in test [6] is -0.005 (inactive); with saracatinib, 1.04 (active); in [4], 0.156 (inactive); in test [5] it was -0.004 (inactive); with encorafenib it was -0.017 (inactive); in [7] it was 0.077 (inactive).
Regarding TXNRD2 isoform 3 (UniProt Q9NNW7), the log2 fold change in test [3] was -0.081 (inactive); with Tubastatin A it was 0.072 (inactive); in test [4], 0.194 (inactive).
Turning to TRPM4 (UniProt Q8TD43), the log2 fold change with barasertib is 0.456 (inactive); in [3] it was 0.066 (inactive); in test [1], -0.598 (inactive); in test [2], 0.156 (inactive); with saracatinib, 0.044 (inactive); with sotrastaurin, 0.11 (inactive). In addition, the log2 fold change was -0.401 (inactive) in the test with alvocidib, 0.053 (inactive) with Tubastatin A, -0.163 (inactive) in test [4] and 0.14 (inactive) in test [5].
For the target TTLL12 (UniProt V9GY16), the log2 fold change with vemurafenib was 0.261 (inactive); with barasertib it was 0.102 (inactive); in test [6], 0.227 (inactive); in test [3], -0.465 (inactive); in test [1], -0.393 (inactive); in test [2], 0.133 (inactive). Besides, the log2 fold change with sotrastaurin is -0.175 (inactive); with alvocidib, 0.003 (inactive); in the test with Tubastatin A, 0.177 (inactive); in [4], 0.077 (inactive); in the test with defactinib, -0.095 (inactive); in the test with encorafenib, -0.174 (inactive). Besides, the log2 fold change in test [7] was 0.146 (inactive).
TCF3 isoform 2 (UniProt P15923): the log2 fold change is 0.065 (inactive) in test [3], 0.043 (inactive) in the test with sotrastaurin, 0.055 (inactive) with Tubastatin A and 0.214 (inactive) in test [4].
On to TRAF7 (UniProt Q6Q0C0), for which the log2 fold change in the test with vemurafenib was -0.07 (inactive); in test [6], 0.053 (inactive); in [3], 0.012 (inactive); in test [1], -0.065 (inactive); in test [2], 0.191 (inactive); with saracatinib, 0.132 (inactive). Moreover, the log2 fold change is -0.044 (inactive) in the test with sotrastaurin; 0.058 (inactive) in the test with alvocidib; -0.008 (inactive) with Tubastatin A; 0.141 (inactive) with defactinib; 0.025 (inactive) in test [5]; 0.015 (inactive) in the test with encorafenib. Further, the values for the log2 fold change (in test [7]; in the test with alisertib; with gefitinib) were -0.11 (inactive), -0.05 (inactive) and -0.099 (inactive), respectively.
On to UBAP2L isoform 1 (UniProt Q14157), for which the log2 fold change with barasertib was 0.001 (inactive); in test [3], 0.207 (inactive); with sotrastaurin, -0.105 (inactive); with Tubastatin A it was -0.006 (inactive); with alisertib, 0.032 (inactive); in the test with gefitinib it was -0.088 (inactive).
In the case of UBAP2, A0A0D9SFI5, the log2 fold change in the test with sotrastaurin is 0.007 (inactive).
For the target TASP1 (UniProt Q9H6P5), the log2 fold change in test [8] is 0.028 (inactive); in the test with barasertib, 0.13 (inactive); in [6], -0.082 (inactive); in the test with volasertib, -0.02 (inactive); in test [3], -0.047 (inactive); with saracatinib, -0.082 (inactive). Further, the log2 fold change in the test with sotrastaurin was 0.02 (inactive); with Tubastatin A, 0.087 (inactive); in test [4], -0.119 (inactive); in test [5], 0.112 (inactive); with encorafenib it was -0.035 (inactive); in [7], 0.103 (inactive). For the same target, the log2 fold change with alisertib was -0.151 (inactive); in [9], -0.048 (inactive); with gefitinib, -0.046 (inactive).
With TCF20 (UniProt Q9UGU0), the log2 fold change was -0.106 (inactive) in test [8]; 0.084 (inactive) in the test with barasertib; 0.006 (inactive) in the test with volasertib; -0.02 (inactive) in test [1]; -0.031 (inactive) in test [2]; 0.038 (inactive) in the test with saracatinib. Moreover, the log2 fold change with sotrastaurin is 0.086 (inactive); with alvocidib, -0.017 (inactive); in test [4], 0.01 (inactive); in test [5], 0.615 (active); in [9] it was 0.167 (inactive).
As to TLE3 isoform 5 (UniProt Q04726), the log2 fold change in test [8] was 0.037 (inactive); in the test with barasertib, -0.176 (inactive); in test [6] it was 0.026 (inactive); with volasertib it was -0.025 (inactive); in [3], 0.034 (inactive); in test [1], 0.101 (inactive). In addition, the log2 fold change in test [2] was 0.178 (inactive); in the test with saracatinib it was 0.049 (inactive); with sotrastaurin it was 0.015 (inactive); with alvocidib, -0.153 (inactive); with Tubastatin A, -0.06 (inactive); in [4], 0.004 (inactive). Moreover, the log2 fold change in test [5] was 0.011 (inactive); with encorafenib, -0.02 (inactive); in [7] it was 0.002 (inactive); in the test with alisertib, 0 (inactive); in test [9], 0.008 (inactive); in the test with gefitinib, 0.009 (inactive).
